Laboratory results as given in PubChem BioAssay AID504834 (National Center for Advancing Translational Sciences (NCATS), 2011).
Out of some 320,000 compounds screened, about 22,000 (6.9%) were called active. About 27% were inconclusive and are not listed. The sample as a whole holds a higher share of actives than the screen did. Values without a mark were called inactive. Calls follow the shape of the dose curve; as a rule, active = well fitted inhibition curve with a large enough effect; inconclusive = small, poorly fitted or top-dose-only effect, or another doubt; inactive = no such curve, though single readings can be large or run the other way.

Assay: Primary qHTS for delayed death inhibitors of the malarial parasite plastid, 96 hour incubation
Conditions: P. falciparum luciferase reporter growth; series mostly up to 28.7 µM; activity change, negative = inhibition: at the top concentration
Method in brief: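 Infected RBCs, 2% Hct / 0.05% parasitemia final; luciferase-reporter P. falciparum; cpd 96 h, 37 C, 5% CO2; luciferase detection reagent; luminescence.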
% is scaled to controls: 0 for no effect and ±100 for the full control effect; potency is read from the fitted curve at half-maximal effect.

Compared with O=[N+]([O-])c1cccc(S(=O)(=O)NCc2ccccn2)c1, O=C(CCNS(=O)(=O)c1ccccc1)NCCCc1ccccc1 is higher in “activity change, negative = inhibition” value: 15.5% for the first, 20.3% for the second.

Compared with Cc1ccc(S(=O)(=O)NNC(=S)NC(C)(C)C)cc1, COc1ccc(C(=O)NNS(=O)(=O)c2ccc(C)cc2)cc1 is higher in “activity change, negative = inhibition” value: -0.316% for the first, 14.6% for the second.

First: CCOc1ccc(NC(=O)CN(C)C(=O)Cn2c(=O)cnc3ccccc32)cc1OCC
Second: CCOC(=O)c1[nH]c2ccc(OC)cc2c1NC(=O)CCN1CCN(Cc2ccccc2)CC1
The “activity change, negative = inhibition” value of the first is lower: 36.6% for the first, 74.3% for the second.

First: COc1ccccc1C(=O)NC(=O)COC(=O)C1CC1
Second: CCOC(=O)C1CCN(C(=O)Nc2ccc(Cl)cc2)CC1
The “activity change, negative = inhibition” value of the first is higher: 24.6% for the first, -7.09% for the second.

Going from CC(=O)c1ccccc1NC(=O)C1CC(=O)N(c2ccc3c(c2)OCCO3)C1 (stereo not given) to CC(=O)c1ccc(S(=O)(=O)NC2CC(=O)N(c3ccc4c(c3)OCCO4)C2)cc1 (stereo not given), the “activity change, negative = inhibition” value falls from -15.7% to -18.6%.

Going from Cn1c(=O)cc(SCC(=O)N2CCN(C(=O)c3ccco3)CC2)c2ccccc21 to Cn1c(=O)cc(SCC(=O)N2CCCC2)c2cc(Cl)ccc21, the “activity change, negative = inhibition” value rises from -22% to 2.24%.

Going from CCOC(=O)C1CCN(C(=O)COC(=O)C2CCN(S(=O)(=O)c3ccc4c(c3)OCCO4)CC2)CC1 to CCOC(=O)C1CCN(S(=O)(=O)c2c(C)noc2C)CC1, the “activity change, negative = inhibition” value rises from -15% to 13.3%.

First: CCCCn1c(SCC(=O)N2CCCC2=O)nc2cc(S(N)(=O)=O)ccc21
Second: COc1ccc(NC(=O)CN2C(=O)CSc3ccc(S(=O)(=O)N4CCC(C)CC4)cc32)cc1
The “activity change, negative = inhibition” value of the first is lower: -21.5% for the first, 13.9% for the second.

Going from CN1C(=O)c2ccc(C(=O)Nc3ccc(Br)cn3)cc2C1=O to O=C(Nc1nnc(-c2ccc(F)cc2)s1)c1c(F)cccc1Cl, the “activity change, negative = inhibition” value rises from -14% to 15.7%.

Compared with Cc1c(C(=O)N2CCOCC2)[nH]c2ccc(OCc3ccccc3)cc12, O=C(c1ccccc1-c1ccccc1)N1CCOCC1 is higher in “activity change, negative = inhibition” value: 17.7% for the first, 31% for the second.

Compared with O=C(COc1ccc(Cl)cc1)Nc1ccc2oc(=O)ccc2c1, CC(=O)Nc1ccc(NC(=O)COc2ccc(-c3ccccc3)cc2)cc1 is lower in “activity change, negative = inhibition” value: 77.3% for the first, -13.8% for the second.

First: COc1cc(F)c(C2=CC(=O)CC(C)(C)C2)cc1F
Second: CC1(C)CC(=O)C=C(c2ccc3ncccc3c2)C1
The “activity change, negative = inhibition” value of the first is higher: 19.7% for the first, -12.4% for the second.

First: COC(=O)C1(C)NC(c2ccccc2OC)C2C(=O)N(c3ccccc3)C(=O)C21 (stereo not given)
Second: O=C1CC(NNc2ccccc2)C(=O)N1c1cccc(Cl)c1 (stereo not given)
The “activity change, negative = inhibition” value of the first is higher: 25.5% for the first, 0% for the second.

Going from Cc1cc(C(=O)NCCc2ccc(Cl)cc2)n(-c2ccccc2)n1 to Cc1cc(NC(=O)Nc2ccc(Cl)cc2)n(-c2ccccc2)n1, the “activity change, negative = inhibition” value rises from 2.42% to 14.1%.

Compared with CCc1[nH]nc(C(=O)N2CCCC(CO)(Cc3ccc(F)cc3F)C2)c1C (stereo not given), CC(=O)N/C(=N/c1nc(C)cc(C)n1)Nc1ccc(F)cc1F is higher in “activity change, negative = inhibition” value: 0% for the first, 14.6% for the second.

Compared with CCc1c(C)nc(SCC(=O)NC2CCCC2)[nH]c1=O, CCOc1ccc(OCC)c(NC(=O)C2CCN(S(=O)(=O)c3c(C)noc3C)CC2)c1 is lower in “activity change, negative = inhibition” value: 0% for the first, -12.7% for the second.

First: CCc1ccc(C(=O)NN=C2CCCCCC2)s1
Second: CCCCCCCC(=O)OC(CN1CCCCCC1)CN1CCCC1=O (stereo not given)
The “activity change, negative = inhibition” value of the first is lower: -9.21% for the first, 47.3% for the second.

First: O=C(COC(=O)c1cnccn1)Nc1ccc(Cl)cc1C(F)(F)F
Second: CCOC(=O)c1oc2ccccc2c1NC(=O)c1cccs1
The “activity change, negative = inhibition” value of the first is lower: 5.52% for the first, 13.6% for the second.

First: O=C1NC(c2cccc(Cl)c2)Nc2ccccc21 (stereo not given)
Second: C=CCN1C(=O)C(O)(CC(=O)c2ccccn2)c2ccccc21 (stereo not given)
The “activity change, negative = inhibition” value of the first is higher: 18.4% for the first, -40.1% for the second.

Going from CC1(C)CC(=O)C=C(Nc2ccccc2)C1 to O=C(CC1(O)C(=O)N(CN2CCOCC2)c2ccccc21)c1ccccc1 (stereo not given), the “activity change, negative = inhibition” value falls from 0% to -18.4%.

Compared with O=C(c1ccc(Oc2ccc(Cl)cc2)c([N+](=O)[O-])c1)N1CCCC1, COc1ccc(CC(=O)Nc2c(C(N)=O)oc3ccccc23)cc1 is higher in “activity change, negative = inhibition” value: -13.7% for the first, 25.4% for the second.

Going from C#CC(C)(C)NC(=O)c1cnc(-c2ccccc2)nc1-c1ccccc1 to CCCCCCOc1ccc(OC(=O)c2cccnc2)cc1, the “activity change, negative = inhibition” value rises from -11.7% to 42.3%.

Compared with Cc1noc(C)c1C(=O)N1CCOCC1, CCOC(=O)N1CCC(C(N)=O)CC1 is lower in “activity change, negative = inhibition” value: 42.2% for the first, -38.4% for the second.

Compared with O=S(=O)(NCC1CC1)c1ccc(F)c(Cl)c1, Nc1c(Cl)cc(S(N)(=O)=O)cc1S(N)(=O)=O is higher in “activity change, negative = inhibition” value: 10.6% for the first, 38.3% for the second.

Compared with O=C(O)C1C2C=CC(C2)C1C(=O)NCc1ccccc1 (stereo not given), CN(C)CCCN1C(=O)CSC1c1ccc([N+](=O)[O-])cc1 (stereo not given) is lower in “activity change, negative = inhibition” value: 72.4% for the first, 23.9% for the second.

First: COc1ccc(NS(=O)(=O)c2cccc3nsnc23)cc1Cl
Second: Cc1c([N+](=O)[O-])c(N)nn1C
The “activity change, negative = inhibition” value of the first is lower: -14.6% for the first, 70.1% for the second.

For Cc1ccc(S(=O)(=O)NNC(=O)Nc2cccc3ccccc23)cc1, the Potency was 1.85 µM (active).
For CCCCn1c(SCC(=O)N2CCC(C(=O)OCC)CC2)nc2cc(S(N)(=O)=O)ccc21, the Potency was 13.1 µM (active).
With CCCCn1c(SCc2ncc(-c3ccccc3)o2)nc2cc(S(N)(=O)=O)ccc21 the Potency was 14.7 µM (active).
With CCOC(=O)C1CCN(C(=O)CSc2cc(=O)n(C)c3ccccc23)CC1 the Potency was 2.33 µM (active).
For CCOC(=O)c1[nH]c2ccc(OC)cc2c1NC(=O)N1CCOCC1, the Potency was 14.7 µM (active).
With CC1(C)CC(=O)C=C(c2ccc(Cl)c(C(F)(F)F)c2)C1 the Potency was 5.86 µM (active).
With CCCN(c1ccc(C)cc1)c1nc(=O)c2cccnc2s1 the Potency was 6.57 µM (active).
For C[N+]1(C)CCOC(O)(c2ccc(-c3ccc(C4(O)C[N+](C)(C)CCO4)cc3)cc2)C1 (stereo not given), the Potency was 5.86 µM (active).
For O=c1c(-c2cccc(Cl)c2)c[nH]n1-c1ccccc1, the Potency was 7.38 µM (active).
In the case of C=CCN1C(=O)C(O)(CC(=O)c2ccc(Cl)cc2)c2ccccc21 (stereo not given), the Potency is reported as 14.7 µM (active).
In the case of CC1CCN(C(=O)c2ccc(S(=O)(=O)Cc3cc(F)ccc3F)c([N+](=O)[O-])c2)CC1, the Potency is reported as 10.4 µM (active).
For Cc1oc2c(c1C(=O)N1CCOCC1)C(=O)c1ccccc1C2=O, the Potency was 0.828 µM (active).
For CCOC(=O)C1CCN(C(=O)C2CCN(S(=O)(=O)N3CCCC3)CC2)CC1, the Potency was 6.57 µM (active).
For CCOC(=O)C1CCN(C(=O)C2CCN(S(=O)(=O)c3c(C)noc3C)CC2)CC1, the Potency was 4.15 µM (active).
With CCCCCCCCCCCCN1C(=O)CSC1c1cccnc1 (stereo not given) the Potency was 1.65 µM (active).
In the case of Cc1cc(C)nc(-n2nc(C)cc2NC(=O)c2ccc(F)cc2F)n1, the Potency is reported as 9.28 µM (active).
In the case of Cc1cc(C)c(NC(=O)c2oc3ccccc3c2COc2ccccc2)c(C)c1, the Potency is reported as 5.22 µM (active).

O=C(Nc1ccc(F)cc1)C1CCN(C(=O)c2ccc([N+](=O)[O-])cc2)CC1 showed an activity change, negative = inhibition of 31.7% [at 5.75 µM].
